This test deals with T1, CRBN, Q96SW2.
T1 chain: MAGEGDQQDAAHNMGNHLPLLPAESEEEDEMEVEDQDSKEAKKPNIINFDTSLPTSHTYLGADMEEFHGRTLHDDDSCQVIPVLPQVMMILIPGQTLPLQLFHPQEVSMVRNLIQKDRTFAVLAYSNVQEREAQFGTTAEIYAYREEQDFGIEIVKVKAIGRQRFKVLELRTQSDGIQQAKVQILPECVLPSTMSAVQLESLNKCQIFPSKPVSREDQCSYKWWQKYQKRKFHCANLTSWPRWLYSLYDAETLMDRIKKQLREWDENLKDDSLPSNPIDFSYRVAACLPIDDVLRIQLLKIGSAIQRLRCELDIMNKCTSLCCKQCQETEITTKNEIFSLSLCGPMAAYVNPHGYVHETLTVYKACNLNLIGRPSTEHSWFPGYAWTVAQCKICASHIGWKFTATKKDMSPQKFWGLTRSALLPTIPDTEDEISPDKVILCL
The experiment in a line: log2 fold change of degron read counts, EGFP-low vs EGFP+ sorted cells (limma voom), compound-induced degradation; higher = more compound-induced degradation of the degron-EGFP fusion; degrons are variants of IKZF1/3 zinc finger 2; compound dose not given here. As to conditions: Jurkat, 18 h.

[1] abbreviates: compound: compound 19 (5-tert-butyl-thalidomide).
Where [2] appears, read: compound: compound 22 (5-morpholino-thalidomide).
[3] abbreviates: compound: compound 33 (diphenyl IMiD analogue).

In all, about 8,300 sequences were measured (“log2 fold change of degron read counts, EGFP-low vs EGFP+ sorted cells (limma voom), compound-induced degradation”: median about -1.1, highest 2% from about 3.2 on). The sample holds the highest values, similar sequences and a random draw of the others, so the mix is not that of the screen.
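Note: pooled lentiviral library of zinc finger degron-EGFP fusions in mCherry-positive Jurkat cells, FACS-sorted after compound exposure, with degron abundance counted by next-generation sequencing.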

Turning to FNCNICGACFTQKGNLLRHIKL [46F_47N_49N_50I_52G_53A_54C_55F_67L_, Q9UKT9], the “log2 fold change of degron read counts” value is 0.853 under setting [1], -0.00319 under setting [2], 0.551 under setting [3] and -0.352 (compound: thalidomide).

For FTCSVCGHAFTQKGNLLRHIKL [46F_47T_49S_50V_52G_53H_54A_55F_67L_, Q9UKT9], the “log2 fold change of degron read counts” value is -2.6 under setting [1], -3.26 under setting [2], -2.56 under setting [3] and -2.32 (compound: thalidomide).

With FMCNQCGAIFTQKGNLLRHIKL [46F_47M_49N_50Q_52G_53A_54I_55F_67L_, Q9UKT9], the “log2 fold change of degron read counts” value was -1.99 under setting [1], -2.22 under setting [2], -1.03 under setting [3] and -1.47 (compound: thalidomide).

For FECPICGHRFTQKGNLLRHIKL [46F_47E_49P_50I_52G_53H_54R_55F_67L_, Q9UKT9], the “log2 fold change of degron read counts” value by setting is: under setting [1], -2.87; under setting [2], -2.87; under setting [3], -1.63; (compound: thalidomide) -0.824.

On to LHCEICGFCCTQKGNLLRHIKL [46L_47H_49E_50I_52G_53F_54C_55C_67L_, Q9UKT9], for which the “log2 fold change of degron read counts” value is, setting by setting: under setting [1], 1.84; under setting [2], 1.64; under setting [3], 1.25; (compound: thalidomide) 0.874.

FYCEICGRTFTQKGNLLRHIKL [46F_47Y_49E_50I_52G_53R_54T_55F_67L_, Q9UKT9]: the “log2 fold change of degron read counts” value is 0.432 under setting [1], 1.09 under setting [2], 0.33 under setting [3] and -1.02 (compound: thalidomide).

As for FYCNQCGHVFTQKGNLLRHIKL [46F_47Y_49N_50Q_52G_53H_54V_55F_67L_, Q9UKT9], the “log2 fold change of degron read counts” value is -2.11 under setting [1], -2.08 under setting [2], -2.48 under setting [3] and -1.76 (compound: thalidomide).

With FHCPVCGAFFTQKGNLLRHIKL [46F_47H_49P_50V_52G_53A_54F_55F_67L_, Q9UKT9], the “log2 fold change of degron read counts” value by setting is: under setting [1], 0.94; under setting [2], 0.598; under setting [3], 1.1; (compound: thalidomide) -0.224.

As to FRCEICGAYFTQKGNLLRHIKL [46F_47R_49E_50I_52G_53A_54Y_55F_67L_, Q9UKT9], the “log2 fold change of degron read counts” value was -0.965 under setting [1], -0.721 under setting [2], 0.747 under setting [3] and 1.98 (compound: thalidomide).

Consider FACEICGAYFTQKGNLLRHIKL [46F_47A_49E_50I_52G_53A_54Y_55F_67L_, Q9UKT9], for which the “log2 fold change of degron read counts” value was 3.17 under setting [1], 1.39 under setting [2], 0.71 under setting [3] and 0.202 (compound: thalidomide).

As to FYCEICGAYFTQKGNLLRHIKL [46F_47Y_49E_50I_52G_53A_54Y_55F_67L_, Q9UKT9], the “log2 fold change of degron read counts” value under setting [1] came out at 3.25, the “log2 fold change of degron read counts” value under setting [2] was 2.89, the “log2 fold change of degron read counts” value under setting [3] was 2.12 and the “log2 fold change of degron read counts” value (compound: thalidomide) came to 0.307.

As for FWCEICGAYFTQKGNLLRHIKL [46F_47W_49E_50I_52G_53A_54Y_55F_67L_, Q9UKT9], the “log2 fold change of degron read counts” value by setting is: under setting [1], 3.24; under setting [2], 2.92; under setting [3], 1.88; (compound: thalidomide) 0.14.

In the case of FICEICGAYFTQKGNLLRHIKL [46F_47I_49E_50I_52G_53A_54Y_55F_67L_, Q9UKT9], the “log2 fold change of degron read counts” value under setting [1] is -0.272, the “log2 fold change of degron read counts” value under setting [2] amounted to 1.41, the “log2 fold change of degron read counts” value under setting [3] was 2.34 and the “log2 fold change of degron read counts” value (compound: thalidomide) was 2.12.

For FGCEICGAYFTQKGNLLRHIKL [46F_47G_49E_50I_52G_53A_54Y_55F_67L_, Q9UKT9], the “log2 fold change of degron read counts” value is, setting by setting: under setting [1], 1.74; under setting [2], 0.231; under setting [3], 2.58; (compound: thalidomide) 0.883.

For the sequence FHCDQCGACFTQKGNLLRHIKL [46F_47H_49D_50Q_52G_53A_54C_55F_67L_, Q9UKT9], the “log2 fold change of degron read counts” value is, setting by setting: under setting [1], -1.69; under setting [2], -1.96; under setting [3], -2.17; (compound: thalidomide) -2.89.

Regarding FICPICGAIFTQKGNLLRHIKL [46F_47I_49P_50I_52G_53A_54I_55F_67L_, Q9UKT9], the “log2 fold change of degron read counts” value under setting [1] is -1.09, the “log2 fold change of degron read counts” value under setting [2] stood at 0.608, the “log2 fold change of degron read counts” value under setting [3] was determined as 1.82 and the “log2 fold change of degron read counts” value (compound: thalidomide) worked out at 1.64.

Turning to FICPICGRHFTQKGNLLRHIKL [46F_47I_49P_50I_52G_53R_54H_55F_67L_, Q9UKT9], the “log2 fold change of degron read counts” value under setting [1] is -1.55, the “log2 fold change of degron read counts” value under setting [2] is -0.572, the “log2 fold change of degron read counts” value under setting [3] was -0.548 and the “log2 fold change of degron read counts” value (compound: thalidomide) is 0.569.

As to FYCDVCGATFTQKGNLLRHIKL [46F_47Y_49D_50V_52G_53A_54T_55F_67L_, Q9UKT9], the “log2 fold change of degron read counts” value runs as follows: under setting [1], 2.06; under setting [2], 2.82; under setting [3], 0.691; (compound: thalidomide) -1.49.

Take FTCEVCGALFTQKGNLLRHIKL [46F_47T_49E_50V_52G_53A_54L_55F_67L_, Q9UKT9]: the “log2 fold change of degron read counts” value is -0.893 under setting [1], -0.862 under setting [2], 0.362 under setting [3] and 0.612 (compound: thalidomide).

As to FSCEVCGARFTQKGNLLRHIKL [46F_47S_49E_50V_52G_53A_54R_55F_67L_, Q9UKT9], the “log2 fold change of degron read counts” value came out at 3.53 under setting [1], 2.6 under setting [2], 0.369 under setting [3] and 2.08 (compound: thalidomide).

In the case of FTCEVCGARFTQKGNLLRHIKL [46F_47T_49E_50V_52G_53A_54R_55F_67L_, Q9UKT9], the “log2 fold change of degron read counts” value came out at 1.77 under setting [1], 3.04 under setting [2], 1.75 under setting [3] and 3.26 (compound: thalidomide).

As to FHCEVCGARFTQKGNLLRHIKL [46F_47H_49E_50V_52G_53A_54R_55F_67L_, Q9UKT9], the “log2 fold change of degron read counts” value was 2.39 under setting [1], 2.38 under setting [2], 0.473 under setting [3] and 0.568 (compound: thalidomide).

In the case of FRCEVCGARFTQKGNLLRHIKL [46F_47R_49E_50V_52G_53A_54R_55F_67L_, Q9UKT9], the “log2 fold change of degron read counts” value under setting [1] was -1.49, the “log2 fold change of degron read counts” value under setting [2] is -2.37, the “log2 fold change of degron read counts” value under setting [3] was -0.456 and the “log2 fold change of degron read counts” value (compound: thalidomide) worked out at 0.516.

Regarding FTCNICGAGFTQKGNLLRHIKL [46F_47T_49N_50I_52G_53A_54G_55F_67L_, Q9UKT9], the “log2 fold change of degron read counts” value by setting is: under setting [1], 0.378; under setting [2], 0.88; under setting [3], 1.61; (compound: thalidomide) 1.21.

For the sequence FSCEICGAEFTQKGNLLRHIKL [46F_47S_49E_50I_52G_53A_54E_55F_67L_, Q9UKT9], the “log2 fold change of degron read counts” value worked out at 1.69 under setting [1], 0.708 under setting [2], 0.218 under setting [3] and 0.0707 (compound: thalidomide).

On to FRCPICGAAFTQKGNLLRHIKL [46F_47R_49P_50I_52G_53A_54A_55F_67L_, Q9UKT9], for which the “log2 fold change of degron read counts” value under setting [1] was found to be 2.26, the “log2 fold change of degron read counts” value under setting [2] was 2.26, the “log2 fold change of degron read counts” value under setting [3] came out at 2.48 and the “log2 fold change of degron read counts” value (compound: thalidomide) stood at 2.19.

With FVCPICGAAFTQKGNLLRHIKL [46F_47V_49P_50I_52G_53A_54A_55F_67L_, Q9UKT9], the “log2 fold change of degron read counts” value is, setting by setting: under setting [1], 1.31; under setting [2], 2.85; under setting [3], 2.04; (compound: thalidomide) 3.03.

Regarding FWCPICGAAFTQKGNLLRHIKL [46F_47W_49P_50I_52G_53A_54A_55F_67L_, Q9UKT9], the “log2 fold change of degron read counts” value by setting is: under setting [1], 3.12; under setting [2], 3.3; under setting [3], 2.33; (compound: thalidomide) 1.2.

FFCPICGAAFTQKGNLLRHIKL [46F_47F_49P_50I_52G_53A_54A_55F_67L_, Q9UKT9]: the “log2 fold change of degron read counts” value by setting is: under setting [1], 3.15; under setting [2], 3; under setting [3], 2.18; (compound: thalidomide) 1.33.

With FYCPICGAAFTQKGNLLRHIKL [46F_47Y_49P_50I_52G_53A_54A_55F_67L_, Q9UKT9], the “log2 fold change of degron read counts” value is, setting by setting: under setting [1], 2.86; under setting [2], 3.24; under setting [3], 2.38; (compound: thalidomide) 0.578.

As for FQCPICGAAFTQKGNLLRHIKL [46F_47Q_49P_50I_52G_53A_54A_55F_67L_, Q9UKT9], the “log2 fold change of degron read counts” value was 2.65 under setting [1], 3.13 under setting [2], 2.56 under setting [3] and 3.53 (compound: thalidomide).

For the sequence FGCPICGAAFTQKGNLLRHIKL [46F_47G_49P_50I_52G_53A_54A_55F_67L_, Q9UKT9], the “log2 fold change of degron read counts” value runs as follows: under setting [1], 3.57; under setting [2], 2.61; under setting [3], 2.88; (compound: thalidomide) 1.63.

With FKCPICGAAFTQKGNLLRHIKL [46F_47K_49P_50I_52G_53A_54A_55F_67L_, Q9UKT9], the “log2 fold change of degron read counts” value under setting [1] was 2.04, the “log2 fold change of degron read counts” value under setting [2] is -0.319, the “log2 fold change of degron read counts” value under setting [3] is -1.26 and the “log2 fold change of degron read counts” value (compound: thalidomide) came to 1.01.

On to FHCPICGAAFTQKGNLLRHIKL [46F_47H_49P_50I_52G_53A_54A_55F_67L_, Q9UKT9], for which the “log2 fold change of degron read counts” value is, setting by setting: under setting [1], 3.05; under setting [2], 2.78; under setting [3], 2.28; (compound: thalidomide) 1.19.

In the case of FSCPICGAAFTQKGNLLRHIKL [46F_47S_49P_50I_52G_53A_54A_55F_67L_, Q9UKT9], the “log2 fold change of degron read counts” value under setting [1] was found to be 3.12, the “log2 fold change of degron read counts” value under setting [2] was determined as 2.69, the “log2 fold change of degron read counts” value under setting [3] worked out at 2.7 and the “log2 fold change of degron read counts” value (compound: thalidomide) stood at 2.11.

On to FICPICGAAFTQKGNLLRHIKL [46F_47I_49P_50I_52G_53A_54A_55F_67L_, Q9UKT9], for which the “log2 fold change of degron read counts” value is 0.268 under setting [1], 3.15 under setting [2], 2.21 under setting [3] and 2.78 (compound: thalidomide).

Consider FNCPICGAAFTQKGNLLRHIKL [46F_47N_49P_50I_52G_53A_54A_55F_67L_, Q9UKT9], for which the “log2 fold change of degron read counts” value is, setting by setting: under setting [1], 2.96; under setting [2], 1.85; under setting [3], 0.954; (compound: thalidomide) 1.13.

Values taken from the supplement of paper PMC12645437, “Orthogonal IMiD-Degron Pairs Induce Selective Protein Degradation in Cells” (ACS Chemical Biology, 2025).
